Compounds without any hit were thinned out: in the full panel of roughly 79,000, 15% have a hit. Values without a mark were called inactive. Calls of active or inactive are those of the source. Cut-off read from the data, not from the text of the source: active = growth inhibition above about 70%; inactive = the rest.

One assay in a line: NCI Yeast Anticancer Drug Screen. Data for the sgs1 mgt1 strain (AID 161).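 Note: 0% = growth of cultures given vehicle only.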 To be noted: S. cerevisiae sgs1 mgt1 strain, at 50.0 µM, hits give high values. The method in brief:
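Inhibition of yeast growth, normalised to vehicle-treated controls, is reported for a strain bearing genetic alterations in DNA damage repair.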
As for `CN(C)CCCNc1nnc(NCCCN(C)C)c2[nH]cnc12`, the growth inhibition is 7.85%.

As to `Cc1ccc2ccccc2c1CSc1nc(N)nc2c1ncn2CC(C)C`, the growth inhibition is 30.7%. In the case of `c1ccc(CCc2nc3ccccc3[nH]2)cc1`, the growth inhibition is 1.5%. On the same count and under the same terms, in the case of `N#CSCc1ccc(CSC#N)c(Br)c1` it was 7.85%; in that of `O=C(O)c1ccccc1Nc1nc2ccccc2o1`, -7.05%; in that of `OC(CNC1CC2CCC1C2)COc1cccc2ccccc12` (stereo unspecified), 76.5% (active).

With `[N-]=[N+]=Nc1cc(=O)n(-c2ccccc2)c(=O)n1-c1ccccc1`, the growth inhibition is 13.3%.

Regarding `O=[N+]([O-])c1ccc(N=N/C(=N\Nc2ccccc2)c2nc3ccccc3[nH]2)c([N+](=O)[O-])c1`, the growth inhibition was -7.35%.

On to `Cc1cccc2nnc(CCCc3nnc4cccc(C)n34)n12`, for which the growth inhibition is -22.1%. The same measure, in the same setting: in the case of `COc1ccc(-c2cc(N3CCN(c4ccccc4)CC3)c(C#N)c(=O)o2)cc1` it was 18.5%; in that of `C=C1C(=O)OC2CCC(O)C12` (stereo unspecified), 1.2%; in that of `CCOC(=O)CCCOc1ccccc1`, -9.55%. Still for that read-out and setting: in the case of `CCN(CC)CCOc1cccc(Oc2ccccc2)c1` it was 72.8% (active); in that of `CC12CCC(O)CC1=CCC1C2CCC2(C)C1CCC21SCCS1` (stereo unspecified), 20.2%. For `NC1=NC(=O)C(CC(=O)Nc2ccc([N+](=O)[O-])cc2[N+](=O)[O-])S1` (stereo unspecified), the growth inhibition was 2.3%. On the same count and under the same terms, in the case of `CCOC(=O)CNC(=O)C(Cc1cnc[nH]1)NC(=O)OCc1ccccc1` (stereo unspecified) it was -8.6%; in that of `OC(CC1CCCCN1)c1cc2c(Cl)cc(Cl)cc2c2cc(C(F)(F)F)ccc12` (stereo unspecified), 42.5%. Still for that read-out and setting: in the case of `O=C1c2ccccc2C(=O)c2nc3ccc(Cl)cc3cc21` it was 1.35%; in that of `Cc1cc(Cl)ccc1N1C(=O)C(=O)C(c2nc3ccccc3s2)/C(=N\NC(=O)c2ccccc2O)C1=O` (stereo unspecified), -9.8%; in that of `COc1cc2cc3c4ccc(OC)c(OC)c4cc[n+]3c(C)c2cc1OC` (tested in a mixture with another compound), 98.8% (active). On the same count and under the same terms, in the case of `Cc1cc2c(=O)[nH]cnc2[nH]1` it was -16.7%.

A short description of another assay: NCI Yeast Anticancer Drug Screen. Data for the cln2 rad14 strain (AID 165).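 Note: 0% = growth equal to vehicle treated cultures.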 To be noted: S. cerevisiae cln2 rad14 strain, at 50.0 µM, hits give high values. The procedure, abridged:
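Compounds are applied to the cln2 rad14 yeast strain, and growth is then compared with that of vehicle-treated cultures to give inhibition.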
As for `CC(C)=Cc1ccccc1C1(C)C(c2ccccc2)=C1c1ccccc1`, the growth inhibition is 26.1%. For the molecule `CC(=O)CCC(=O)c1ccoc1`, the growth inhibition was -10.1%. The same measure, in the same setting: in the case of `O=P(O)(O)c1ccccc1Oc1ccccc1` it was 29.1%. Still for that read-out and setting: in the case of `CCN(CC)N=Nc1ccc(S(N)(=O)=O)cc1` it was 38%; in that of `CCCOc1ccc(C(=O)O)cc1`, -2%; in that of `Cc1ccc(C(=S)NC(=O)Nc2ccccc2)cc1`, -20.9%. On the same count and under the same terms, in the case of `NCCCNCCCCNC(=O)C(O)NC(=O)CCCCCCN=C(N)N` (stereo unspecified) it was 11.4%. For the molecule `NC(Cc1cccnn1)C(=O)O` (stereo unspecified), the growth inhibition is -58.9%.

`OCC1CC=CCC1` (stereo unspecified): the growth inhibition was 16%. `COc1ccc(/C=C2\CCC(CCN(C)C)(C3=CCCC3)C2=O)cc1` (stereo unspecified): the growth inhibition is 18.1%. On the same count and under the same terms, in the case of `COC1OCCCO1` it was -6.75%.

On to `CSc1ncc(Br)c(Sc2nccn2C)n1`, for which the growth inhibition is 4.7%. Still for that read-out and setting: in the case of `CCC1CN2CCc3cc(OC)c(OC)cc3C2CC1CC1c2cc(OC)c(OC)cc2CCN1C(=O)C1CCCN1` (stereo unspecified) it was 6.85%; in that of `Clc1ccc(C2SCCS2)c(Cl)c1`, 31.8%; in that of `CC(=O)CC(=O)NN(C)C`, 8.5%. In the case of `CC1CCC2(CC1)NN=c1s/c(=C\c3ccc(O)cc3)c(=O)n1N2` (stereo unspecified), the growth inhibition is 8.55%. On the same count and under the same terms, in the case of `COC(=O)/C=C/CCCC1CCCCC1` it was 0.45%; in that of `CCOC(=O)C1=C(C(=O)c2ccccc2)C(c2ccc([N+](=O)[O-])cc2)C(C(=O)c2ccccc2)=C(C(=O)OCC)N1`, 14.2%; in that of `CCCCCCCCCCCCCCCCOP(=O)(O)OP(=O)(O)OCC1OC(n2ccc(N)nc2=O)CC1O` (stereo unspecified), -17.8%. The same measure, in the same setting: in the case of `CN(C)CCCNc1nnc(NCCCN(C)C)c2[nH]cnc12` it was -24.9%.

In the case of `Cc1ccc2ccccc2c1CSc1nc(N)nc2c1ncn2CC(C)C`, the growth inhibition was 25.6%. Still for that read-out and setting: in the case of `c1ccc(CCc2nc3ccccc3[nH]2)cc1` it was -33.6%. Take `N#CSCc1ccc(CSC#N)c(Br)c1`: the growth inhibition was 18.6%. Same read-out and setting: in the case of `O=C(O)c1ccccc1Nc1nc2ccccc2o1` it was -26.6%. Same read-out and setting: in the case of `OC(CNC1CC2CCC1C2)COc1cccc2ccccc12` (stereo unspecified) it was 52.4%; in that of `[N-]=[N+]=Nc1cc(=O)n(-c2ccccc2)c(=O)n1-c1ccccc1`, 21.6%; in that of `O=[N+]([O-])c1ccc(N=N/C(=N\Nc2ccccc2)c2nc3ccccc3[nH]2)c([N+](=O)[O-])c1`, 19.6%.

With `Cc1cccc2nnc(CCCc3nnc4cccc(C)n34)n12`, the growth inhibition was -34.4%.

Consider `COc1ccc(-c2cc(N3CCN(c4ccccc4)CC3)c(C#N)c(=O)o2)cc1`, for which the growth inhibition is 15.8%. On the same count and under the same terms, in the case of `C=C1C(=O)OC2CCC(O)C12` (stereo unspecified) it was -30.6%.

Consider `CCOC(=O)CCCOc1ccccc1`, for which the growth inhibition is 7.6%. Turning to `CCN(CC)CCOc1cccc(Oc2ccccc2)c1`, the growth inhibition is 68.2%.

Turning to `CC12CCC(O)CC1=CCC1C2CCC2(C)C1CCC21SCCS1` (stereo unspecified), the growth inhibition is 14.4%. `NC1=NC(=O)C(CC(=O)Nc2ccc([N+](=O)[O-])cc2[N+](=O)[O-])S1` (stereo unspecified): the growth inhibition was 3.3%. On to `CCOC(=O)CNC(=O)C(Cc1cnc[nH]1)NC(=O)OCc1ccccc1` (stereo unspecified), for which the growth inhibition was -14.6%. In the case of `OC(CC1CCCCN1)c1cc2c(Cl)cc(Cl)cc2c2cc(C(F)(F)F)ccc12` (stereo unspecified), the growth inhibition was 30.1%. `O=C1c2ccccc2C(=O)c2nc3ccc(Cl)cc3cc21`: the growth inhibition was 21.3%.

In the case of `Cc1cc(Cl)ccc1N1C(=O)C(=O)C(c2nc3ccccc3s2)/C(=N\NC(=O)c2ccccc2O)C1=O` (stereo unspecified), the growth inhibition was 10.8%. Same read-out and setting: in the case of `COc1cc2cc3c4ccc(OC)c(OC)c4cc[n+]3c(C)c2cc1OC` (tested in a mixture with another compound) it was 98.4% (active); in that of `Cc1cc2c(=O)[nH]cnc2[nH]1`, 4.45%.

The values are drawn from PubChem BioAssay (NCI).
